Experimental data reported in PubChem BioAssay (NCI).
Where “and” joins values, the source holds several entries; their conditions need not be identical. Identical values can stand only once. Compounds without any hit were thinned out: in the full panel of roughly 83,000, 20% have a hit.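 Testing used 96-well plates and a 48-hour single-concentration exposure. Example: -40 means 40% of the starting cells died.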 Calls of active or inactive are those of the source. Rule for the calls: active = growth percent below 10; inactive = the rest.

Tests used:
Assay in all cases: NCI-60 one-dose screen, 48 h (100 = growth as untreated, 0 = no growth, -100 = all killed)
Conditions in all cases: 10 µM unless noted
NCI-H23 lung = tested on: NCI-H23 lung
NCI-H226 lung = tested on: NCI-H226 lung
NCI-H322M lung = tested on: NCI-H322M lung
HOP-62 NSCLC = tested on: HOP-62 NSCLC
NCI-H460 lung = tested on: NCI-H460 lung
HOP-92 NSCLC = tested on: HOP-92 NSCLC
NCI-H522 lung = tested on: NCI-H522 lung
A549/ATCC NSCLC = tested on: A549/ATCC NSCLC
786-0 renal = tested on: 786-0 renal
COLO 205 colon = tested on: COLO 205 colon

Measured: growth

CNc1ccc2c(c1)c1ccccc1n2C
inactive: NCI-H23 lung 85.2% | NCI-H226 lung 101% | NCI-H322M lung 98.4% | HOP-62 NSCLC 100% | NCI-H460 lung 108% | HOP-92 NSCLC 99.5% | NCI-H522 lung 92.4% | A549/ATCC NSCLC 105% | 786-0 renal 105% | COLO 205 colon 111%

Nc1nc(N)c2c(ccc3c2ccn3Cc2cccc([N+](=O)[O-])c2)n1
active: NCI-H23 lung -74.8% | NCI-H226 lung -86.6% | NCI-H322M lung -91.1% | HOP-62 NSCLC -83.7% | NCI-H460 lung -88.6% | HOP-92 NSCLC -72.1% | NCI-H522 lung -84.3% | A549/ATCC NSCLC -83% | 786-0 renal -89.6% | COLO 205 colon -88.9%

O=C1OCc2cccc3cccc1c23
inactive: NCI-H23 lung 101% | NCI-H226 lung 91.4% | NCI-H322M lung 119% | HOP-62 NSCLC 113% | NCI-H460 lung 104% | HOP-92 NSCLC 80.8% | NCI-H522 lung 108% | A549/ATCC NSCLC 78.9% | 786-0 renal 110% | COLO 205 colon 115%

COC(=O)[C@@]12OC[C@]34[C@H]([C@@H](O)[C@@H]1O)[C@@]1(C)[C@H](O)C(=O)C=C(C)[C@@H]1C[C@H]3OC(=O)C(OC(C)=O)[C@@H]24 (stereo partly drawn)
active: NCI-H23 lung -48.7% | NCI-H226 lung -65.4% | NCI-H322M lung -28.9% | HOP-62 NSCLC -30.7% | NCI-H460 lung -43.4% | HOP-92 NSCLC -44.2% | NCI-H522 lung -60.1% | A549/ATCC NSCLC -19.4% | 786-0 renal -38.9% | COLO 205 colon -64.3%

CC1(C)CC([P+](c2ccccc2)(c2ccccc2)c2ccccc2)=NN1
active: HOP-92 NSCLC -1.14% | COLO 205 colon -49.9%
inactive: NCI-H23 lung 28.1% | NCI-H226 lung 53.1% | NCI-H322M lung 81.1% | HOP-62 NSCLC 76.6% | NCI-H460 lung 17.2% | NCI-H522 lung 27.4% | A549/ATCC NSCLC 37.1% | 786-0 renal 80.4%

CCC(CCCN(CC)CCc1ccccc1)OC(=O)c1cc(OC)c(OC)c(OC)c1 (stereo not drawn)
inactive: NCI-H23 lung 81.5% | NCI-H226 lung 89.7% | NCI-H322M lung 72.2% | HOP-62 NSCLC 68.7% | NCI-H460 lung 101% | HOP-92 NSCLC 86.4% | NCI-H522 lung 69.6% | A549/ATCC NSCLC 75.1% | 786-0 renal 89.9% | COLO 205 colon 81.1%

COC(=O)Nc1nc2ccc(C(=O)c3ccccc3)cc2[nH]1
active: NCI-H460 lung 6.48% and 1.24% and -0.135% | NCI-H522 lung -11.7% and -16.9% and -32.5% | COLO 205 colon 0.824% and -17.1% and -22.8%
inactive: NCI-H23 lung 33.8% and 19.3% and 32.4% | NCI-H226 lung 50.9% and 80.4% and 109% | NCI-H322M lung 56.9% and 66.1% and 44.1% | HOP-62 NSCLC 30.4% and 21.9% and 49.2% | HOP-92 NSCLC 65.7% and 41.8% and 35.3% | A549/ATCC NSCLC 20.8% and 22.2% and 17.2% | 786-0 renal 19.8% and 23.6% and 31.9%

N#CC1C(=O)SC2c3ccccc3C(=O)c3ccccc3C12 (stereo not drawn)
inactive: NCI-H23 lung 104% | NCI-H226 lung 94.8% | NCI-H322M lung 98.8% | HOP-62 NSCLC 96.1% | NCI-H460 lung 96.9% | HOP-92 NSCLC 71.8% | NCI-H522 lung 94.9% | A549/ATCC NSCLC 84.9% | 786-0 renal 96.8% | COLO 205 colon 107%

Oc1c(Cl)cc(Cl)c2cccnc12
inactive: NCI-H23 lung 64.6% and 49.1% | NCI-H226 lung 81% and 71.6% | NCI-H322M lung 63.2% and 72.1% | HOP-62 NSCLC 49.7% and 71.2% | NCI-H460 lung 24.7% and 27.4% | HOP-92 NSCLC 49.7% | NCI-H522 lung 65.2% and 71.8% | A549/ATCC NSCLC 30.6% | 786-0 renal 69.1% and 74% | COLO 205 colon 99.9% and 85.2%

CCCCCCCCCCCCCCCCCCOP(=O)([O-])OC1CC[N+](C)(C)CC1
active: HOP-62 NSCLC 5.84% and -72.5% | NCI-H460 lung 1.19% and -34.8% | HOP-92 NSCLC -25.3% | NCI-H522 lung -52.1% and -87.8% | 786-0 renal -28.4% and -54.9% | COLO 205 colon -34.2% and -30.8%
inactive: NCI-H23 lung 76.2% and 60.8% | NCI-H226 lung 48.9% and 18.8% | NCI-H322M lung 59.2% and 40% | A549/ATCC NSCLC 17.1% and 38.2%

CCN(CC)CC(C)(C)C(=O)/C=C/c1ccc(Cl)c(Cl)c1
inactive: NCI-H322M lung 22.7% | HOP-62 NSCLC 46.1% | A549/ATCC NSCLC 33.3%
active: NCI-H23 lung 7.58% | NCI-H226 lung -15.3% | NCI-H460 lung -9.28% | HOP-92 NSCLC -3.59% | NCI-H522 lung -48.3% | 786-0 renal -60.2% | COLO 205 colon -53.4%

CC1=CC(O)C2CC1C2(C)C (stereo not drawn)
inactive: NCI-H23 lung 112% and 110% | NCI-H226 lung 98.1% and 97.9% | NCI-H322M lung 101% and 97.1% | HOP-62 NSCLC 93.4% and 102% | NCI-H460 lung 108% | HOP-92 NSCLC 100% and 78.2% | NCI-H522 lung 86.2% and 92% | A549/ATCC NSCLC 91.9% and 106% | 786-0 renal 95.7% and 110% | COLO 205 colon 94.5% and 112%

N#CSCc1ccc(Cl)c(CSC#N)c1
active: HOP-92 NSCLC -4.43% | COLO 205 colon -7.52%
inactive: NCI-H23 lung 40.4% | NCI-H226 lung 74.2% | NCI-H322M lung 98.7% | HOP-62 NSCLC 74% | NCI-H460 lung 16.3% | NCI-H522 lung 13.7% | A549/ATCC NSCLC 35.5% | 786-0 renal 32.1%

CN(C)C(=O)SC1=C(c2c(Cl)cccc2Cl)C(=O)c2ccccc21
inactive: NCI-H23 lung 70.6% | NCI-H226 lung 111% | NCI-H322M lung 98.3% | HOP-62 NSCLC 92.2% | NCI-H460 lung 98.7% | A549/ATCC NSCLC 110% | 786-0 renal 71.5%
active: HOP-92 NSCLC 3.58% | NCI-H522 lung -74.3% | COLO 205 colon -81.8%

CC1OC2CC(=O)OC2C2=C1C(=O)c1c(O)cccc1C2=O (stereo not drawn)
active: NCI-H23 lung -89.9% | NCI-H226 lung -80% | NCI-H322M lung -29.1% | HOP-62 NSCLC -88.2% | NCI-H460 lung -0.634% | HOP-92 NSCLC -92% | NCI-H522 lung -89.1% | A549/ATCC NSCLC 2.68% | 786-0 renal -87.9% | COLO 205 colon -87.2%

CCCCCCCCCCCCCCCCN(CC)CC
active: NCI-H23 lung -93.1% | NCI-H226 lung -65.9% | HOP-62 NSCLC -54.4% | NCI-H460 lung 1.87% | HOP-92 NSCLC -67.9% | NCI-H522 lung -82.4% | A549/ATCC NSCLC -69.5% | 786-0 renal -86.1% | COLO 205 colon -62.5%
inactive: NCI-H322M lung 14.5%

O=C(Nc1ccc(F)cc1)ON=C1CCCCC1
inactive: NCI-H23 lung 110% [100 µM] | NCI-H226 lung 96.9% [100 µM] | NCI-H322M lung 101% [100 µM] | HOP-62 NSCLC 112% [100 µM] | NCI-H460 lung 104% [100 µM] | HOP-92 NSCLC 108% [100 µM] | NCI-H522 lung 93.3% [100 µM] | A549/ATCC NSCLC 94.1% [100 µM] | 786-0 renal 87.6% [100 µM] | COLO 205 colon 125% [100 µM]

COC(=O)c1nc(=S)[nH]c(C(=O)OC)c1C(=O)c1ccccn1
active: NCI-H226 lung 9.58%
inactive: NCI-H23 lung 45.8% | NCI-H322M lung 56.5% | HOP-62 NSCLC 40% | NCI-H460 lung 38.6% | HOP-92 NSCLC 47.9% | A549/ATCC NSCLC 107% | 786-0 renal 26.7% | COLO 205 colon 21.1%

O=C(/C=C/C=C/c1ccccc1)c1ccco1
inactive: NCI-H23 lung 92.2% | NCI-H226 lung 109% | NCI-H322M lung 110% | HOP-62 NSCLC 117% | NCI-H460 lung 94.7% | HOP-92 NSCLC 96.1% | A549/ATCC NSCLC 101% | 786-0 renal 104% | COLO 205 colon 103%

Cc1ccc2nc(-[n+]3cc4ccccc4cc3C)ccc2c1
active: HOP-92 NSCLC 5.49% | COLO 205 colon -11.8%
inactive: NCI-H23 lung 19.1% | NCI-H226 lung 53.7% | NCI-H322M lung 85.2% | HOP-62 NSCLC 37.1% | NCI-H460 lung 29.5% | A549/ATCC NSCLC 43.1% | 786-0 renal 81.2%

O=[N+]([O-])c1ccc2c(N=Nc3ccc4ccccc4c3O)c(O)cc(S(=O)(=O)O)c2c1
inactive: NCI-H23 lung 101% | NCI-H226 lung 103% | NCI-H322M lung 65.1% | HOP-62 NSCLC 97.5% | NCI-H460 lung 102% | HOP-92 NSCLC 101% | A549/ATCC NSCLC 103% | 786-0 renal 106% | COLO 205 colon 104%

O=C(CC1(O)C(=O)Nc2c(Cl)ccc(Cl)c21)c1ccc(Cl)cc1Cl (stereo not drawn)
inactive: NCI-H23 lung 101% | NCI-H226 lung 97.6% | NCI-H322M lung 108% | HOP-62 NSCLC 70.2% | NCI-H460 lung 108% | HOP-92 NSCLC 92.5% | A549/ATCC NSCLC 91.4% | 786-0 renal 102% | COLO 205 colon 97.5%

COc1ccccc1/C=C\C(=O)c1ccccc1
inactive: NCI-H23 lung 79.8% | NCI-H226 lung 85.8% | NCI-H322M lung 95% | HOP-62 NSCLC 85.9% | NCI-H460 lung 59.5% | HOP-92 NSCLC 16.3% | A549/ATCC NSCLC 96.4% | 786-0 renal 81.9% | COLO 205 colon 111%

NC(=O)/C=C/C(=O)c1c(Cl)cccc1Cl
inactive: NCI-H226 lung 37.9% | NCI-H322M lung 19.1%
active: NCI-H23 lung -79.1% | HOP-62 NSCLC -4.87% | NCI-H460 lung -34.1% | HOP-92 NSCLC -99.3% | A549/ATCC NSCLC -43.1% | 786-0 renal -98.8% | COLO 205 colon -89.6%
